Reference: PubChem BioAssay AID493185 (National Center for Advancing Translational Sciences (NCATS), 2011)
Activity calls are given as the source filed them. Entries that show only a call come without a potency. Calls follow the shape of the dose curve; as a rule, active = well fitted activation curve with a large enough effect; inconclusive = small, poorly fitted or top-dose-only effect; inactive = no such curve, though single readings can be large or run the other way.

Experiment: Counterscreen for Identifying a Potential Treatment of Ataxia-Telangiectasia: Hit Validation
Details: cell-free AlphaLISA/AlphaScreen artifact counterscreen, PBS only, no cells; series mostly up to 76.9 µM
How it was run: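 Cell-free AlphaLISA counterscreen: compounds (up to 76.7 uM final) in PBS with detection mix of anti-pKAP1 and anti-KAP1 antibodies on donor/acceptor beads plus lysis buffer, incubated 6 hr at 25C before AlphaScreen read.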
Potency is read from the fitted curve at half-maximal effect.

Row | SMILES | Potency
1 | Cc1c(Cc2ccccc2)c(NCCCO)n2c(nc3ccccc32)c1C#N | inactive
2 | CC(C)(C)NC(=O)c1cccc2c1-c1ccccc1C2=O | inactive
3 | CCOC(=O)Cn1c(-c2ccccc2)cc(SC)c(C#N)c1=O | inactive
4 | Cc1ccc(C(=O)c2c(C)oc3c2C(=O)C(=O)c2ccccc2-3)cc1 | inactive
5 | COc1ccc(CCNC2=NCCS2)cc1OC | inactive
6 | CC1Cc2ccccc2N1C(=O)CSc1nnnn1-c1ccc2c(c1)OCCO2 (stereo not drawn) | inactive
7 | CN(C)c1ccc2nc3ccc(=[N+](C)C)cc-3sc2c1 | 11.6 µM (active)
8 | c1ccc(CSc2nnc(-c3ccco3)n2Cc2ccco2)cc1 | inactive
9 | COc1ccccc1[C@H]1C(c2cccc(Cl)c2)=NN(c2ccccc2)[C@@H]1CO | 29.2 µM (active)
10 | C=CS(=O)(=O)c1sc(Cl)c(N2CCOCC2)c1[N+](=O)[O-] | inactive
11 | CN1C[C@@H]2C(c3ccccc3)C3(c4ccccc4)CC2(C3)[C@H]1c1ccccc1 (stereo partly drawn) | inactive
12 | CCOc1ccc(C(=O)NC(=S)Nc2cccnc2)cc1[N+](=O)[O-] | inactive
13 | CC(C)(C=O)C1=CC(=O)c2ccccc2C1=O | inactive
14 | COc1ccc(CNC(=O)COc2cccnc2[N+](=O)[O-])cc1OC | inactive
15 | COc1ccc(N(CCC#N)C(=O)/C(C#N)=C\c2cccs2)cc1 | inactive
16 | C=CCN1C(=O)/C(=C/C(=O)OC)S/C1=N\NC(=O)c1ccccc1 | inactive
17 | CCCCC(=O)NC(c1ccco1)c1c(O)ccc2ccccc12 (stereo not drawn) | inactive
18 | OC(CN1CCCCC1)Cn1c2ccc(Cl)cc2c2cc(Cl)ccc21 (stereo not drawn) | inactive
